Laboratory results published in the supplement of paper PMC6897291.

System: U-2932
Assay: growth inhibition by drug alone (1 - RLU/untreated control) (fraction); higher = stronger inhibition
Details: 177Lu-lilotomab satetraxetan 0 ug/ml
Method: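 U-2932 ABC-DLBCL cells were pretreated or not for 18 h with 1 ug/ml 177Lu-lilotomab satetraxetan (600 MBq/mg), washed and seeded (3000 cells/well) on 384-well plates pre-printed with the Selleck Cambridge Cancer Compound library. Viability was read by RealTime-Glo luminescence on days 3-6 after seeding. Effect = 1 - RLU/mean RLU of the 48 untreated no-drug control wells per plate; Bliss score = (M-E)/(1-Fa), with E the expected Bliss-additive effect.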

SMILES | growth inhibition by drug alone (10 nM, time (day): 3) | growth inhibition by drug alone (10 nM, time (day): 4) | growth inhibition by drug alone (10 nM, time (day): 5) | growth inhibition by drug alone (10 nM, time (day): 6) | growth inhibition by drug alone (1000 nM, time (day): 3) | growth inhibition by drug alone (1000 nM, time (day): 4) | growth inhibition by drug alone (1000 nM, time (day): 5) | growth inhibition by drug alone (1000 nM, time (day): 6)
CN(C)CCN(C)CCc1ccc(Cl)c(Cl)c1 | -0.0253 | -0.0155 | 0.000169 | 0.0547 | -0.0569 | -0.0395 | -0.0761 | -0.214
N[C@@H](Cc1ccc(N(CCCl)CCCl)cc1)C(=O)O [Melphalan] | 0.0288 | 0.0447 | -0.0175 | -0.0774 | -0.0212 | 0.00786 | -0.0265 | -0.169
O=C(Oc1ccc([N+](=O)[O-])cc1)N1CCC(C(O)(c2ccc3c(c2)OCO3)c2ccc3c(c2)OCO3)CC1 | 0.0143 | 0.0129 | -0.0257 | -0.105 | -0.0233 | 0.0131 | -0.0194 | -0.0568
O=C(O)c1nn(Cc2ccc(Cl)cc2Cl)c2ccccc12 [Lonidamine] | 0.129 | 0.0861 | 0.00199 | -0.13 | 0.0943 | 0.0942 | -0.0767 | -0.0595
CC1=C2C[C@H]3[C@@H](CC=C4C[C@@H](O)CC[C@@]43C)[C@@H]2CC[C@]12O[C@@H]1C[C@H](C)CN[C@H]1[C@H]2C [Cyclopamine] | 0.097 | 0.0521 | -0.0277 | -0.0904 | 0.00899 | 0.035 | -0.037 | -0.267
